Measured values as given in ChEMBL document CHEMBL1157539, “Thousands of chemical starting points for antimalarial lead identification” (Nature, 2010).

The molecules below were run on Plasmodium falciparum (assay: GSK_TCMDC: Inhibition of Plasmodium falciparum 3D7 in whole red blood cells, using parasite LDH activity as an index of growth. Test compounds present at 2uM).
Type: functional
In the case of `N#Cc1ccc(N[C@@H](CC2CCCCC2)C(=O)NCc2cc(F)c(F)cc2F)c2ccccc12.O=C(O)C(F)(F)F`, the Inhibition is reported as 94%.
With `COc1cc2nc(-c3ccc(Br)cc3)cc(N)c2cc1OC` the Inhibition was 98%.
For `O=C(Cn1c(SCc2cccc(F)c2F)cc(=O)c2ccccc21)N(CCN1CCCCC1)Cc1ccc(-c2ccc(C(F)(F)F)cc2)cc1.O=C(O)C(O)C(O)C(=O)O`, the Inhibition was 99%.

The molecules below were run on Plasmodium falciparum (assay: GSK_TCMDC: Inhibition of Plasmodium falciparum Dd2 in whole red blood cells, using parasite LDH activity as an index of growth. Test compounds present at 2uM).
Type: functional
With `OC(CNc1ccnc(Nc2cccc(Cl)c2)n1)c1cccc(C(F)(F)F)c1` (stereo unspecified) the Inhibition was 98%.
`CC(=NNC(N)=O)C1=C(O)C(c2ccccc2)N(C2CCCCC2)C1=O` (stereo unspecified) was tested, and the Inhibition was 96%.
`Cc1ccccc1CNc1noc(-c2c(-c3ccccc3)noc2C)n1` gave an Inhibition of 70%.
With `CC(C)CNCc1ccc(-c2ccc(CN(C(=O)NCCc3ccccc3)C3CCN(Cc4ccccc4)CC3)cc2)cc1.O=C(O)C(F)(F)F` the Inhibition was 62%.
For `Cn1nccc1C(=O)NCCNCc1cccc(-c2csc(-c3nc4ccccc4[nH]3)c2)c1.O=C(O)C(F)(F)F`, the Inhibition was 2%.
In the case of `CC1(C)N=C(N)N=C(N)N1O.Cl`, the Inhibition is reported as 1%.
`O=C(N[C@@H](Cc1ccccc1)C(=O)O)c1cc(-c2ccc(F)cc2)no1.O=C(N[C@@H](Cc1ccccc1)C(=O)O)c1conc1-c1ccc(F)cc1` gave an Inhibition of 49%.
`Cc1cccc2nc(-c3cccc(-c4cccc(NC(=O)c5cncn5C)c4)c3)[nH]c12` gave an Inhibition of 91%.
In the case of `O=C(Nc1ccc(Oc2ccccc2)cc1)N(CCN1CCCC1)Cc1ccc(-c2ccc(CN3CCNCC3)cc2)cc1.O=C(O)C(F)(F)F`, the Inhibition is reported as 90%.
Work on `Fc1ccc(C=NN=c2cc[nH]c3ccccc23)cc1` yielded an Inhibition of 100%.
Molecule `CC(C)[C@H](NCC(=O)c1ccccc1)C(=O)O.Cl` has an Inhibition of 0%.
For `COc1ccc(-c2ccc(NC(=O)c3ccc(C#N)cc3)cc2)cc1CN1CCC(O)CC1.O=C(O)C(F)(F)F`, the Inhibition was 28%.
`O=C(NC1CCN(CCN2CCC(c3cn(CCO)c4ccccc34)CC2)CC1)c1ccc(-c2ccc(C(F)(F)F)cc2)cc1` was tested, and the Inhibition was 54%.
`COc1ccc(CC(=O)NC(CCN2CCC3(CCc4ccccc43)CC2)c2ccc(Cl)c(Cl)c2)cc1` (stereo unspecified) gave an Inhibition of 75%.
For `O=C(c1ccc(-c2ccc(-c3nc4cc(C(F)(F)F)ccc4[nH]3)s2)cc1)N1CCN(CCc2ccccc2)CC1`, the Inhibition was 60%.
Work on `CCOc1cc2c(cc1S(=O)(=O)c1ccc(COc3ccc(C(F)(F)F)cc3)cc1)CCN(C)CC2.Cl` yielded an Inhibition of 14%.
`Cc1cc(C(=O)CN2C(=O)NC(C)(c3ccc4ccccc4c3)C2=O)c(C)n1Cc1ccco1` (stereo unspecified) gave an Inhibition of 71%.
`Cc1ccc(NC(=O)N2CCCN(CCCCCNC(=O)/C=C/c3ccc(Cl)c(Cl)c3)CC2)cc1` was tested, and the Inhibition was 2%.
`CCn1c(-c2nonc2N)nc2c(-c3ccccc3)ncc(OCCCCNCCc3ncc[nH]3)c21.O=C(O)C(F)(F)F` showed an Inhibition of 42%.
With `O=C(O)C(F)(F)F.O=S(=O)(NCCN1CCCC1)c1ccc(-c2ccc(CNCc3ccc(F)cc3)cc2)cc1F` the Inhibition was 21%.
`CN(C)c1ccc(OCCCCCCOc2ccccc2)cc1.Cl` showed an Inhibition of 68%.
`Cc1ccc(Nc2nc(C)cc(N3CCN(CCc4ccccc4)CC3)n2)cc1` showed an Inhibition of 6%.
In the case of `O=C(NCCNc1ccnc(Nc2ccc(F)cc2)n1)Nc1ccccc1F`, the Inhibition is reported as 4%.
Molecule `CC12CCC(=O)N1C(C(=O)Nc1cccc(C(=O)Nc3cccc(C(F)(F)F)c3)c1)CS2` (stereo unspecified) has an Inhibition of 89%.
With `COc1ccccc1NC(=O)Nc1ccc(-c2cccc(-c3nc4ccccc4[nH]3)c2)cc1` the Inhibition was 25%.
Work on `CCC(CC)N1C(=O)C(c2ccccc2)(c2ccccc2)N=C1N.O=CO` yielded an Inhibition of 61%.
Molecule `Cc1cc(NC2CCCC2)nc(Nc2ccccc2C)n1` has an Inhibition of 20%.
With `O=C(Cn1c(SCc2cccc(F)c2F)cc(=O)c2ccccc21)N(CCCn1ccnc1)Cc1ccc(-c2ccc(C(F)(F)F)cc2)cc1` the Inhibition was 99%.
For `COc1ccc(CNCc2ccccc2)cc1-c1cccc(S(=O)(=O)NCCN2CCCC2)c1.O=C(O)C(F)(F)F`, the Inhibition was 36%.
Work on `COc1ccc(C(c2ccc(N(C)C)cc2)c2ccc(N(C)C)cc2)cc1` yielded an Inhibition of 99%.
`COc1cc2nc(N3CCC(CNC(=O)c4ccc(-c5ccccc5)cc4)CC3)nc(N)c2cc1OC` showed an Inhibition of 92%.
Molecule `CCN(CC)CCN(Cc1ccc(-c2ccc(C(F)(F)F)cc2)cc1)C(=O)Cn1cc(CCCCc2cccc(F)c2F)c(=O)c2ccccc21.O=C(O)C(O)C(O)C(=O)O` has an Inhibition of 22%.
In the case of `COc1ccc2ccccc2c1C=NN=c1cc(C)[nH]c2c(C)cccc12`, the Inhibition is reported as 94%.
